From PubChem BioAssay (EPA / NIEHS)
Inconclusive results are not listed. The source made the active and inactive calls. The calls were made as follows: active = hit-call score of the fitted dose curve at least 0.9, where 1 is the maximum; inconclusive = response in the unintended direction; inactive = score below 0.9.

read-out: xenobiotic metabolism (CYP1A2), CYP1A2 (gene 1544); assay: CLD_CYP1A2_6hr: CellzDirect (CLD) Gene Expression Assay for xenobiotic metabolism (CYP1A2) at 6 hours (AID 2283663);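 as to AC50: potency is for induction meaning a rise in mRNA above DMSO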
Method: CLD_6hr is a cell-based, multiplexed-readout assay that uses hepatocyte, a human liver primary cell, with measurements taken at 6 hours after chemical dosing in a 96-well plate.CLD_CYP1A2_6hr is one of 16 assay component(s) measured or calculated from the CLD_6hr assay. It is designed to make measurements of mRNA induction, a form of inducible reporter, as detected with chemiluminescence signals by Quantitative Nuclease Protection Assay (qNPA) technology.Data from the assay component CLD_CYP1A2_6hr was analyzed at the endpoint, CLD_CYP1A2_6hr, in the positive analysis fitting direction relative to DMSO as the negative control and baseline of activity. Using a type of inducible reporter, gain-of-signal activity can be used to understand changes in the reporter gene as they relate to the gene CYP1A2. Furthermore, this assay endpoint can be referred to as a primary readout. To generalize the intended target to other relatable targets, this assay endpoint is annotated to the cyp intended target family, where subfamily is xenobiotic metabolism.
Human hepatocyte cultures were treated daily for two consecutive days with fresh dosing solutions containing appropriate concentrations of the 320 ToxCast chemicals (chemical identities were blinded to CellzDirect and other ToxCast collaborators), vehicle control (0.2% DMSO), and positive control inducers as summarized in Table 1. Due to the large number of treatment groups and chemicals examined, the ToxCast chemicals were divided into two groups (spanning two independent cultures of hepatocytes from separate donor preparations (Hu778: ToxCast plates 1 and 2; Hu776: ToxCast plates 3 and 4). Each preparation of human hepatocyte cultures was treated with respective vehicle control, medium only control, set of six positive controls/reference chemicals for the five hepatic receptor pathways, and a subset of eight of the ToxCast chemicals (indoxacarb, pyrithiobac-sodium, norflurazon, cyhalofop-butyl, methomyl, thiram, acetochlor, and propiconazole). These replicate data, coupled with internal replicates designed within the blinded ToxCast chemical library, provided additional data to evaluate interindividual differences between hepatocyte preparations and their potential impact on chemical profiles.Cell morphology and integrity were evaluated using phase-contrast microscopy as an indicator of hepatocyte cell health (Tyson & Green, 1987). Cultures for each treatment group (i.e., media, vehicle [0.2% DMSO], positive control inducers [multiple concentrations], and the ToxCast chemicals [multiple concentrations]) were observed and cell morphology was assessed relative to vehicle control cultures at each harvest time point (0, 6, 24, or 48 h). […] Images were evaluated at the conclusion of the study to assess changes in cell integrity and account for the effects of chemical exposure on uncharacteristic changes in concentration-dependent gene expression profiles. The results from these determinations of apparent cytotoxicity were annotated (yes/no) alongside the corresponding qNPA data for reference.At the conclusion of each treatment period, hepatocyte cultures (96-well) were washed with 1 volume of HBSS, lysed by addition of 25 ul ArrayPlate lysis buffer (HTG, Tucson, AZ), and 70 ul/well of Denaturation Oil, denatured by incubation at 95C for 10 min, and frozen at approximately -70C until analysis by nuclease protection assay (qNPA) (Roberts et al., 2007). For qNPA analysis, cell lysates were thawed at 50C for approximately 30 min, qNPA probes were added, and samples were incubated at 95C for 10 min to begin the detection process by denaturing the target RNA, dissociating the duplexes and secondary structure hybridization. At the conclusion of the hybridization period, S1 nuclease reagent was added to each sample to digest all nonprotected nucleotides at 50C for 60-90 min. […]

Question: How did the outcome turn out when `CC(C)N(C(=O)COc1nnc(C(F)(F)F)s1)c1ccc(F)cc1` was run?
Answer: Its outcome is “inactive”.

Question: How did the outcome turn out when `[2H]C1([2H])[n+]2ccccc2-c2cccc[n+]2C1([2H])[2H]` was run?
Answer: Its outcome is “inactive”.

Question: With `O=C(NC(=O)c1c(F)cccc1F)Nc1ccc(OC(F)(F)C(F)OC(F)(F)F)c(Cl)c1` (stereo not given) as the molecule, how does the outcome read?
Answer: The outcome was “inactive”.

Question: Which AC50 does the source give for `O=C(O)COc1ccc(Cl)cc1Cl` here?
Answer: The AC50 was 1.89 µM (active).

Question: Which outcome does the source give for `CCOc1nc(NC)nc(NC(=O)NS(=O)(=O)c2ccccc2C(=O)OC)n1` here?
Answer: Its outcome is “inactive”.

Question: With `Clc1ccccc1-c1nnc(-c2ccccc2Cl)nn1` as the molecule, how does the outcome read?
Answer: The outcome was “inactive”.

Question: For `O=[N+]([O-])/N=C1\NCCN1Cc1ccc(Cl)nc1`, which outcome is on record?
Answer: Its outcome is “inactive”.

Question: Which AC50 does the source give for `CCCN(CCOc1c(Cl)cc(Cl)cc1Cl)C(=O)n1ccnc1` here?
Answer: The AC50 was 0.0805 µM (active).

Question: With `CC(C)(C)C(O)/C(=C\c1ccc(Cl)cc1Cl)n1cncn1` (stereo not given) as the molecule, how does the outcome read?
Answer: Its outcome is “inactive”.

Question: For `CNC(=O)Oc1cccc(N=CN(C)C)c1`, which outcome is on record?
Answer: The outcome was “inactive”.

Question: For `OCCOc1ccccc1`, which outcome is on record?
Answer: Its outcome is “inactive”.

Question: Which outcome does the source give for `CCCN(CCC)c1c([N+](=O)[O-])cc(C(F)(F)F)cc1[N+](=O)[O-]` here?
Answer: Its outcome is “inactive”.

Question: For `Cc1[nH]c(=O)n(C(C)(C)C)c(=O)c1Cl`, which outcome is on record?
Answer: The outcome was “inactive”.

Question: With `CCOCN(C(=O)CCl)c1c(C)cccc1CC` as the molecule, how does the outcome read?
Answer: The outcome was “inactive”.

Question: With `COc1nn(CSP(=S)(OC)OC)c(=O)s1` as the molecule, how does the AC50 read?
Answer: Its AC50 is 2.89 µM (active).

Question: With `COC(=O)c1ccccc1CS(=O)(=O)NC(=O)Nc1nc(OC)cc(OC)n1` as the molecule, how does the outcome read?
Answer: The outcome was “inactive”.

Question: With `COP(=S)(OC)Oc1ccc(SC)c(C)c1` as the molecule, how does the AC50 read?
Answer: The AC50 was 5.14 µM (active).

Question: With `CCN(CC)C(=O)SCc1ccc(Cl)cc1` as the molecule, how does the outcome read?
Answer: Its outcome is “inactive”.

Question: Which AC50 does the source give for `CNC(=O)CSP(=S)(OC)OC` here?
Answer: Its AC50 is 0.327 µM (active).

Question: With `O=S(=O)(O)C(F)(F)C(F)(F)C(F)(F)C(F)(F)C(F)(F)C(F)(F)C(F)(F)C(F)(F)F` as the molecule, how does the outcome read?
Answer: Its outcome is “inactive”.

Question: For `CN1CSC(=S)N(C)C1`, which outcome is on record?
Answer: The outcome was “inactive”.

Question: `O=C(Nc1ccccc1)Nc1cnns1` was tested. Which AC50 did it give?
Answer: The AC50 was 3.08 µM (active).

Question: `N#CN` was tested. Which outcome did it give?
Answer: The outcome was “inactive”.

Question: `COC(=O)c1ccccc1S(=O)(=O)NC(=O)Nc1nc(C)nc(OC)n1` was tested. Which outcome did it give?
Answer: Its outcome is “inactive”.

Question: With `CCc1ccc(C(=O)NN(C(=O)c2cc(C)cc(C)c2)C(C)(C)C)cc1` as the molecule, how does the AC50 read?
Answer: The AC50 was 33.7 µM (active).

Question: `CCC(C)(NC(=O)c1cc(Cl)c(C)c(Cl)c1)C(=O)CCl` (stereo not given) was tested. Which outcome did it give?
Answer: The outcome was “inactive”.

Question: Which outcome does the source give for `COc1cc(OC)nc(NC(=O)NS(=O)(=O)c2cc(NC=O)ccc2C(=O)N(C)C)n1` here?
Answer: The outcome was “inactive”.

Question: For `CC(C)(C)C(O)C(Oc1ccc(Cl)cc1)n1cncn1` (stereo not given), which outcome is on record?
Answer: Its outcome is “inactive”.

Question: With `CC(C)OC(=O)Nc1cccc(Cl)c1` as the molecule, how does the AC50 read?
Answer: Its AC50 is 3.11 µM (active).

Question: With `O=C(O)CCCOc1ccc(Cl)cc1Cl` as the molecule, how does the outcome read?
Answer: The outcome was “inactive”.

Question: For `CNC(=O)/C=C(\C)OP(=O)(OC)OC`, which outcome is on record?
Answer: Its outcome is “inactive”.

Question: How did the AC50 turn out when `COP(=S)(OC)Oc1ccc([N+](=O)[O-])cc1` was run?
Answer: The AC50 was 3.16 µM (active).

Question: `C[C@H]1[C@H](c2ccc(Cl)cc2)SC(=O)N1C(=O)NC1CCCCC1` was tested. Which outcome did it give?
Answer: Its outcome is “inactive”.

Question: With `CNC(=O)Oc1ccccc1OC(C)C` as the molecule, how does the outcome read?
Answer: The outcome was “inactive”.

Question: Which AC50 does the source give for `COC(=O)c1ccccc1S(=O)(=O)NC(=O)N(C)c1nc(C)nc(OC)n1` here?
Answer: Its AC50 is 20 µM (active).

Question: Which outcome does the source give for `CC1(C)C(C=C(Cl)Cl)C1C(=O)OC(C#N)c1ccc(F)c(Oc2ccccc2)c1` (stereo not given) here?
Answer: The outcome was “inactive”.

Question: How did the outcome turn out when `CCS(=O)(=O)c1cccnc1S(=O)(=O)NC(=O)Nc1nc(OC)cc(OC)n1` was run?
Answer: Its outcome is “inactive”.

Question: With `COP(=O)(OC)OC=C(Cl)Cl` as the molecule, how does the outcome read?
Answer: The outcome was “inactive”.

Question: With `N#Cc1c(Cl)c(Cl)c(Cl)c(C#N)c1Cl` as the molecule, how does the AC50 read?
Answer: Its AC50 is 31.7 µM (active).

Question: With `CCC(C)Nc1c([N+](=O)[O-])cc(C(C)(C)C)cc1[N+](=O)[O-]` (stereo not given) as the molecule, how does the AC50 read?
Answer: The AC50 was 5.44 µM (active).
